Results filed as inconclusive are left out. Activity calls are given as the source filed them. Unless noted, the call rests on the fitted dose curve; in most records, active means well fitted inhibition curve with a large enough effect; inconclusive means small, poorly fitted or top-dose-only effect; inactive means flat fitted curve, though single readings scatter.
How the values were obtained:
[1] = target: Glucocorticoid receptor (Homo sapiens) (UniProt P04150); test: GR-EFC Redistribution (AID 451; calls by dose curve; further: potency means the concentration at half of the fitted maximal effect); details: CHO-K1 GR-EFC translocation, beta-gal luminescence, 2 h
Sequence of Glucocorticoid receptor (Homo sapiens) (P04150 whole entry, looked up, the tested form may be a part): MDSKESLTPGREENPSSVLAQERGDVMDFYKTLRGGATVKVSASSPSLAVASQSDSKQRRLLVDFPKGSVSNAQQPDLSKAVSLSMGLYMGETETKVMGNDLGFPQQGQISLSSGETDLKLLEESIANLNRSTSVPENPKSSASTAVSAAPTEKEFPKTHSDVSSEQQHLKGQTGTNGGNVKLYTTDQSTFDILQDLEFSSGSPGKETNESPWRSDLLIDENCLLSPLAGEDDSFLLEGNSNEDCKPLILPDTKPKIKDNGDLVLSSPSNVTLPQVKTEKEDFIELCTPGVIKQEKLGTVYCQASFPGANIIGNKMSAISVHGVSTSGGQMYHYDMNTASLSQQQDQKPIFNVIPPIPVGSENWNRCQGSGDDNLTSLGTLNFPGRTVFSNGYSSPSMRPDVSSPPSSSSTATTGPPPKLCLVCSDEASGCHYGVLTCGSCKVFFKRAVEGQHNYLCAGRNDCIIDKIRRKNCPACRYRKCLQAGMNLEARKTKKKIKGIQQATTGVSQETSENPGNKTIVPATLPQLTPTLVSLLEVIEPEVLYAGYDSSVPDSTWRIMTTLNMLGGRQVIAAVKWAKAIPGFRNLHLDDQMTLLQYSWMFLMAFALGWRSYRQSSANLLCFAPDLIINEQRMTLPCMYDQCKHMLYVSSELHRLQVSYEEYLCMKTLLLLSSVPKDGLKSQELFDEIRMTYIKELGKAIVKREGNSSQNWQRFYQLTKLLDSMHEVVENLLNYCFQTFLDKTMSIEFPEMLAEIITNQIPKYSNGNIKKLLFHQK
Procedure, shortened: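 CHO-K1 cells expressing nuclear EA and GR-ED fragments of b-gal; compounds titrated up to 46 uM final, 2 h at 37 C. GR nuclear translocation read as complemented b-gal luminescence after 1 h RT detection.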

[2] = target: Mitogen-activated protein kinase 10 (Mus musculus) (UniProt Q61831); test: JNK3 AlphaScreen Assay (AID 530; active means well fitted curve in either direction with a large enough effect, not every such curve was filed as active;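 further: kinase came from lysate of stimulated human HepG2 cells; signal reports phosphorylation of biotinylated GST-cJun 1-79 at Ser73 with 10 µM ATP; on the % scale 0 is the no-effect control and ±100 the full control effect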); details: JNK3 lysate, c-Jun phosphorylation; series mostly up to 25.6 µM
Procedure, shortened: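 Pre-activated (IL-1β/TNFα) JNK3 in HepG2 lysates phosphorylates biotin-GST-cJun(1-79), 10 uM ATP; anti-phospho-cJun(Ser73) AlphaScreen read at room temperature, pH 7.6 Tris buffer. Compounds pre-incubated 15 min as titrations.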

[3] = qHTS Assay for Lipid Storage Modulators (AID 1519; calls by dose curve; on activity change, negative = inhibition: on the % scale 0 is the no-effect control and ±100 the full control effect); details: Drosophila S3 cells, BODIPY lipid droplet/cell ratio, laser cytometry, cells loaded with oleic acid; for activity change, negative = inhibition: at 57.5 µM (top of the series)
Procedure, shortened: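 Cells seeded at 5,000 per well were treated with compounds over a concentration series and loaded with oleic acid (400 uM, as added). Lipid droplet fluorescence (488 nm excitation, 500-530 nm channel) was read by laser-scanning cytometry and normalized to 20 uM Triacsin C.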

[4] = target: Ubiquitin carboxyl-terminal hydrolase 1 (Homo sapiens) (UniProt O94782); test: Inhibitors of USP1/UAF1: Pilot qHTS (AID 504865); details: purified USP1/UAF1, Ub-rhodamine cleavage fluorescence; series mostly up to 114 µM;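 further: rhodamine fluorescence freed from ubiquitin-rhodamine substrate followed over time; top concentration of the series differs between compounds; on the % scale 0 is the no-effect control and ±100 the full control effect; nearly all actives have a fitted effect of over 35% in size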
Sequence of Ubiquitin carboxyl-terminal hydrolase 1 (Homo sapiens) (O94782 whole entry, looked up): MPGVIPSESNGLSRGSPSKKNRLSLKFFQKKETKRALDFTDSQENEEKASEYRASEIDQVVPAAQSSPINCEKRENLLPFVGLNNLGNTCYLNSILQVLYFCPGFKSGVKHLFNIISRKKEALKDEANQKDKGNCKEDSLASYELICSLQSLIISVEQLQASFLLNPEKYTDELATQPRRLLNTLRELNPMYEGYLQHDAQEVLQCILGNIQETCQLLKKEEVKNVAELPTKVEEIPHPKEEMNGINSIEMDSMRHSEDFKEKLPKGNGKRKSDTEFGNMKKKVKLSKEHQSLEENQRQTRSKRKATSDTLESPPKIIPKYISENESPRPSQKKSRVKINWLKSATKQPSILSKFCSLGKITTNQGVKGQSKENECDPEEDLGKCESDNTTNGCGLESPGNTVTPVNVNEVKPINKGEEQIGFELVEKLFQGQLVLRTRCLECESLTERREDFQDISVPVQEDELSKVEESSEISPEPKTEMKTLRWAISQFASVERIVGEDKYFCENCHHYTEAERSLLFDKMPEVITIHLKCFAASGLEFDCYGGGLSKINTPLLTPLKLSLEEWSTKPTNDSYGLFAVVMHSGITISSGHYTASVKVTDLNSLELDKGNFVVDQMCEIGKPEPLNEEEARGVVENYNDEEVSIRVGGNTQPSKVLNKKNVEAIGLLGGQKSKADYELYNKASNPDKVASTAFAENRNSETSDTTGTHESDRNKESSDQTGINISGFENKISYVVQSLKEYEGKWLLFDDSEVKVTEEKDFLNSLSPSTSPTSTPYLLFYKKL
Procedure, shortened: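 Kinetic fluorescence assay: 1nM USP1/UAF1, 15 min compound preincubation, then 150nM Ub-Rho; 480/540 nm.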

[5] = target: Luciferin 4-monooxygenase (Photinus pyralis) (UniProt P08659); test: Biochemical firefly luciferase enzyme assay for NPC (AID 624030);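 further: purified P. pyralis luciferase at 10 nM with luciferin and ATP substrate; 0% = DMSO and -100% = full luciferase inhibition by PTC124 control; nearly all actives have a fitted effect of over 70% in size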; details: purified P. pyralis luciferase, luminescence, 5 min; series mostly up to 24.9 µM
Sequence of Luciferin 4-monooxygenase (Photinus pyralis) (P08659 whole entry, looked up): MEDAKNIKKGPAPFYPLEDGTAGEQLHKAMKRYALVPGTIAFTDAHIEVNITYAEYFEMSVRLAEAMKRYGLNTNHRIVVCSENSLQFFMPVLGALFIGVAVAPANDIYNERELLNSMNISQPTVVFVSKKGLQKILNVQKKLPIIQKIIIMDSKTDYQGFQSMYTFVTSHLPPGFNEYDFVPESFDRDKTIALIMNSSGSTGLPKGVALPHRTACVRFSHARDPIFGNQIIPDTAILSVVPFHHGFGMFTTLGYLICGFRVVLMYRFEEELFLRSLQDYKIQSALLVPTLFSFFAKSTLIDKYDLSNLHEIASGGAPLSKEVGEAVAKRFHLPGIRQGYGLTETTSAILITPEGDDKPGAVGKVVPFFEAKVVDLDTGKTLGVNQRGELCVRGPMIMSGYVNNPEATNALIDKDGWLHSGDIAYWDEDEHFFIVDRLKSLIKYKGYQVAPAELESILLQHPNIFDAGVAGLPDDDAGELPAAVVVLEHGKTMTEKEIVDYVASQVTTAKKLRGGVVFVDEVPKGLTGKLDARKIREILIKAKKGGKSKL
Procedure, shortened: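 Purified P. pyralis luciferase at 10 nM in 50 mM Tris Acetate (final), luminescence read within 5 minutes of enzyme addition to compounds. Activity normalised to PTC124 versus DMSO; concentration-response curves classed by r2, magnitude and activity.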

[6] = qHTS profiling for inhibitors of Plasmodium falciparum proliferation (AID 504749);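 further: 0% = DMSO vehicle and full inhibition = artemisinin control; nearly all actives have a fitted effect of over 60% in size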; details: P. falciparum in erythrocytes, SYBR Green DNA, 72 h, at 28.7 µM (top of the series)
Procedure, shortened: (§1)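 P. falciparum-infected erythrocytes (0.3% parasitemia, 2.5% hematocrit) incubated with compound 72 h at 37 C, 5% CO2. Parasite DNA detected by SYBR Green after lysis, overnight at room temperature; normalised to 0.29 uM artemisinin and DMSO.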

[7] = tested on: 3D7; test: as above; details: P. falciparum in erythrocytes, SYBR Green DNA, 72 h; series mostly up to 12.8 µM
Procedure, shortened: as §1

[8] = tested on: C2A; test: as above; details: P. falciparum in erythrocytes, SYBR Green DNA, 72 h; series mostly up to 12.8 µM
Procedure, shortened: as §1

[9] = tested on: CP217; test: as above; details: P. falciparum in erythrocytes, SYBR Green DNA, 72 h; series mostly up to 12.8 µM
Procedure, shortened: as §1

[10] = tested on: CP237; test: as above; details: P. falciparum in erythrocytes, SYBR Green DNA, 72 h; series mostly up to 12.8 µM
Procedure, shortened: as §1

[11] = tested on: CP238; test: as above; details: P. falciparum in erythrocytes, SYBR Green DNA, 72 h; series mostly up to 12.8 µM
Procedure, shortened: as §1

[12] = tested on: CP252; test: as above; details: P. falciparum in erythrocytes, SYBR Green DNA, 72 h; series mostly up to 12.8 µM
Procedure, shortened: as §1

[13] = tested on: CP291; test: as above; details: P. falciparum in erythrocytes, SYBR Green DNA, 72 h; series mostly up to 12.8 µM
Procedure, shortened: as §1

[14] = tested on: CP297; test: as above; details: P. falciparum in erythrocytes, SYBR Green DNA, 72 h; series mostly up to 12.8 µM
Procedure, shortened: as §1

[15] = tested on: ECU; test: as above; details: P. falciparum in erythrocytes, SYBR Green DNA, 72 h; series mostly up to 12.8 µM
Procedure, shortened: as §1

[16] = tested on: HB3; test: as above; details: P. falciparum in erythrocytes, SYBR Green DNA, 72 h; series mostly up to 12.8 µM
Procedure, shortened: as §1

[17] = tested on: PAD; test: as above; details: P. falciparum in erythrocytes, SYBR Green DNA, 72 h; series mostly up to 12.8 µM
Procedure, shortened: as §1

[18] = tested on: PC26; test: as above; details: P. falciparum in erythrocytes, SYBR Green DNA, 72 h; series mostly up to 12.8 µM
Procedure, shortened: as §1

[19] = tested on: SC27B; test: as above; details: P. falciparum in erythrocytes, SYBR Green DNA, 72 h; series mostly up to 12.8 µM
Procedure, shortened: as §1

[20] = measured here: cell count channel max response
[21] = measured here: lipid channel max response

COc1cccc(-c2nc(NCCc3c[nH]c4ccc(OC)cc34)c3ccccc3n2)c1
-17.7%: max response [3, 20]
inactive: Potency [1] > 46 µM | Potency [2] | activity change, negative = inhibition [3] 5.14%
-5.2%: max response [3, 21]

Nc1ncnc2c1nc(Br)n2[C@H]1O[C@H]2COP(=O)(O)O[C@H]2[C@@H]1O
inactive: Potency [1] > 46 µM | activity change, negative = inhibition [3] -1.26% | Potency [4]
0.508%: max response [3, 21]
2.68%: max response [3, 20]

CC1(C)OC2CC(=O)OC[C@@]23C1CC(=O)[C@]1(C)C3CC[C@@]2(C)C(c3ccoc3)OC(=O)C3O[C@@]321 (some centres undefined)
29.2%: max response [3, 21]
20.2%: max response [3, 20]
inactive: activity change, negative = inhibition [3] 7.05% | Potency [5] | activity, negative = inhibition ([6]; parasite line A) -0.282% | activity, negative = inhibition ([6]; parasite line B) 13.3% | Potency [7] | Potency [8] | Potency [9] | Potency [10] | Potency [11] | Potency [12] | Potency [13] | Potency [14] | Potency [15] | Potency [16] | Potency [17] | Potency [18] | Potency [19]

O=C1OC(CO)C(O)C(O)C1O (centres undefined)
26.8%: max response [3, 21]
17.3%: max response [3, 20]
inactive: activity change, negative = inhibition [3] 6.29% | Potency [4] | Potency [5] | activity, negative = inhibition ([6]; parasite line A) 11.9% | activity, negative = inhibition ([6]; parasite line B) -2.03% | Potency [7] | Potency [8] | Potency [9] | Potency [10] | Potency [11] | Potency [12] | Potency [13] | Potency [14] | Potency [15] | Potency [16] | Potency [17] | Potency [18] | Potency [19]
